# Hits are enriched below; roughly 4.7% of the tested compounds scored in any of these assays.
# Calb FLC – C. albicans growth inhibition with fluconazole, primary screen, CaCi-2 strain, Alamar Blue fluorescence. C. albicans CaCi-2 (fluconazole-resistant clinical isolate) + fluconazole, 48 h. growth inhibition, % (no concentration beside the values). 0.57% of 300,000 active. AID 1979, 2009;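 active means growth inhibition above about 58% in most replicates, limit read from the data, passing the limit was not always enough; inconclusive means exactly half the replicates above a set limit; inactive means most replicates below a set limit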;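 further: all wells also contain fluconazole at 8 µg/ml as a sub-toxic cotreatment; 0% = median of DMSO wells and 100% = median of geldanamycin control wells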
# TIM10 inh – growth inhibitors of isogenic TIM10 control yeast, primary screen, counter-screen for tim10-1 yeast inhibitor project, luminescence, uHTS | 1.4% of 330,000 active | AID 463195, 2010 | S. cerevisiae TIM10 strain growth, BacTiter-Glo luminescence, 24 h | inhibition, % at 10 µM;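 active means inhibition of 40% or more at the single tested concentration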;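 further: wild-type TIM10 isogenic control strain grown at permissive 25 °C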
# tim23-1 inh – growth inhibitors of tim23-1 mutant yeast, primary screen, luminescence, uHTS. S. cerevisiae tim23-1 growth, BacTiter-Glo luminescence, 24 h. inhibition, % at 20 µM. 1.3% of 330,000 active;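 active means growth inhibition of the mutant yeast at or above 50%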;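 further: temperature-sensitive mutant grown at 25 °C; plate controls were DMSO-treated mutant yeast for no effect and medium wells lacking yeast for full effect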
# SKKanGAS inh – S. pyogenes SKKanGAS growth inhibitors in kanamycin, primary screen, streptokinase expression inhibitor project, SKKanGAS strain, BacTiter-Glo luminescence; inhibition, % at 7.5 µM; 6 h; AID 1662, 2009; 1.3% of 300,000 active;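 active means mean replicate score, as percent of positive control median, at least 50; inconclusive means mean below 50 but one replicate at or above 50; inactive means mean and every replicate below 50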;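 further: strain carries kanamycin resistance gene driven by streptokinase promoter and grows in 40 µg/ml kanamycin; loss of luminescence reflects streptokinase promoter inhibition or plain growth inhibition; 0% = median of DMSO wells and 100% = positive control at its reference dose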
# tim10-1 inh – growth inhibitors of tim10-1 mutant yeast, primary screen, luminescence, uHTS | AID 463190, 2010 | 2.2% of 330,000 active | S. cerevisiae tim10-1 ts strain growth, BacTiter-Glo, 24 h | inhibition, % at 20 µM;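 active means inhibition of at least 40%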;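 further: mutant grown at 25 °C; 0% = DMSO wells with yeast and 100% = wells holding no yeast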
# PfHsp90 set2 – growth inhibition of PfHsp90-expressing yeast, primary screen, antimalarial PfHsp90 inhibitor project, S. cerevisiae, BacTiter-Glo luminescence, single point, set 2 | inhibition, % at 9.4 µM | 0.32% of 310,000 active | AID 504621, 2011 | BacTiter-Glo ATP, 48 h; yeast lacking PDR1 and PDR3 efflux regulators;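 active means every replicate shows inhibition above about 80%, whatever the replicate mean, limit read from the data; inconclusive means mean inhibition reaches the set limit but some replicate falls short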;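 further: 0% = DMSO neutral controls and 100% = 20 µM radicicol positive controls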
# tim23-1 conf – tim23-1 mutant yeast growth inhibitors, confirmation, luminescence, single concentration; inhibition, % at 20 µM; 83% of 4,400 active; AID 463218, 2010; shares compounds with tim23-1 inh; S. cerevisiae tim23-1 growth, BacTiter-Glo luminescence, 24 h;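 active means inhibition above about 39% in either of two replicate wells at 20 µM, limit read from the data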;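 further: temperature-sensitive tim23-1 mutant grown at 25 °C; 0% = DMSO wells with yeast and 100% = medium wells without yeast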
# Starred values were filed as active, the others as inactive; u = inconclusive; x = no result given.
SMILES,Calb FLC,TIM10 inh,tim23-1 inh,SKKanGAS inh,tim10-1 inh,PfHsp90 set2,tim23-1 conf
OCCN1CCN(c2nc(-c3ccccc3O)nc3ccccc23)CC1,34,24,41,-4,32,-5,x
Cc1ccc(Nc2nc3ccccc3s2)c(C)c1,-49,37,58*,6,38,-15,46*
Oc1c(C(Nc2cccc(C(F)(F)F)c2)c2ccncc2)ccc2cccnc12 (stereo not drawn),93*,18,59*,60*,29,104*,56*
CN(CC(=O)Nc1ccc(SC(F)F)cc1)C1CCCCC1,-15,-6,2,-3,-11,1,x
Cc1cccc(Nc2nc(N)c([N+](=O)[O-])c(N3CCCC(C)C3)n2)c1 (stereo not drawn),-2,-46,50*,22,23,104*,20
CC1(C)CC(NC(=O)c2cccc(S(=O)(=O)N(Cc3ccccc3)c3ccccc3)c2)CC(C)(C)N1,-2,9,7,-5,-12,-2,x
CC(C)(C)c1ccc(O)c(N=Cc2cc(Br)ccc2O)c1,-20,15,69*,7,12,1,35
C=CCN(c1ccccc1)S(=O)(=O)c1cccc(C(=O)Nc2nc3ccccc3[nH]2)c1,18,3,-4,21,3,11,x
Cc1cc(=O)oc2cc(Oc3ccc([N+](=O)[O-])cc3[N+](=O)[O-])ccc12,u,30,55*,-1,21,-24,43*
O=C(Nc1cc2nn(-c3ccccc3)nc2cc1Cl)c1ccco1,10,-2,-9,-5,-2,-4,x
CC(C)Cn1c(/C=C/c2ccccc2)nc2ccccc21,41,39,56*,-1,39,-10,46*
CN(C(=O)c1ccccc1C(=O)OCC(=O)c1ccc(Br)cc1)c1ccccc1,-10,30,39,3,39,3,x
COC(=O)C1=NN(c2ccccc2)C2(S1)SC(C(C)=O)=C(C)N2c1ccccc1 (stereo not drawn),5,25,31,-3,33,1,x
COc1ccc2c(c1)OC[C@H]1[C@H]2N2C(=O)c3cc(C)ccc3NC(=O)[C@@]2(C)[C@H]1c1ccccc1,x,-5,51*,x,8,104*,58*
COc1ccc2cc3cc(C(=O)N4CCCCC4C)oc3nc2c1 (stereo not drawn),1,24,50*,-7,25,4,59*
Nc1nc2ccccc2n1/N=C/c1ccc(-c2ccccc2)o1,5,38,55*,u,14,12,18
O=[N+]([O-])c1nn(-c2ccc3c(c2)OCCO3)n(O)c1=Nc1ccccc1,38,5,53*,2,36,-91,23
CCOC(=O)COc1ccc2nsnc2c1,-7,18,9,1,-14,16,x
CC(=O)Nc1c2c(nn1-c1ccccc1C)CS(=O)(=O)C2,-18,-2,4,-2,16,7,x
Oc1[nH]c2ccccc2c1N=NC(=S)NCC1CCCO1 (stereo not drawn),53,11,15,-4,33,-25,x
O=C(N/N=C/C(Cl)=C/c1ccccc1)c1ccco1,13,-22,64*,-3,-49,14,7
Oc1ccc(-c2csc(Nc3ccccn3)n2)c(O)c1,1,10,72*,1,26,-26,54*
Cc1ccc(S(=O)(=O)NC23CC4CC(CC(C4)C2)C3)cc1,x,22,51*,x,15,-50,52*
O=c1c2ccccc2nc(-c2ccccc2)n1Cc1ccc(Cl)cc1,37,25,33,24,32,x,x
CCc1cc2c3c(c1)C(C)CC(C)(C)N3C(=O)/C2=C1\SC(=O)NC1=O (stereo not drawn),25,18,59*,26,23,20,50*
SMILES,Calb FLC,TIM10 inh,tim23-1 inh,SKKanGAS inh,tim10-1 inh,PfHsp90 set2,tim23-1 conf
COc1cc(C(=O)OC2CCOC2=O)cc(Cl)c1OC (stereo not drawn),1,-7,10,2,23,-15,x
CC(OC(=O)CN1C(=O)c2ccccc2C1=O)C(=O)NC1CCCCC1 (stereo not drawn),3,3,5,9,-4,16,x
Cc1ccccc1C(=O)N1CCC(C(=O)Nc2ccc(S(=O)(=O)N3C(C)CCCC3C)cc2)CC1 (stereo not drawn),x,x,x,x,x,-18,x
CCc1ccc(Nc2ccc3nonc3c2[N+](=O)[O-])cc1,-2,23,16,-12,19,-5,x
O=C(NC(=S)NCCc1ccccc1)c1cccc(Cl)c1,-21,32,52*,0,33,-1,46*
CC(C)C1Cc2c(sc3ncnc(NN)c23)CO1 (stereo not drawn),6,7,52*,7,30,-38,27
O=C(NN=C1c2ccccc2-c2ccccc21)c1ccccc1,13,34,50*,37,19,-30,66*
Cn1c(=NC(=O)CCl)sc2ccccc21,4,13,57*,-3,34,-60,36
CC(=O)Nc1ccc(OS(=O)(=O)c2cc(Cl)ccc2C)cc1,-10,1,52*,-11,19,-2,46*
COc1cc(OC)c(NC2c3ccccc3C(=O)N2c2cc(C)ccn2)cc1Cl (stereo not drawn),2,12,52*,-6,13,18,42*
Cc1cc(OC(=O)c2c(Cl)cc(Cl)cc2Cl)nc(C)n1,12,28,31,8,27,x,x
COc1ccccc1[C@H]1C(c2ccccc2)=NN(c2ccccc2)[C@@H]1CO,x,11,50*,x,21,-6,39*
N/C(=N\OC(=O)c1ccc(Br)o1)c1ccccn1,-15,26,17,-4,29,13,x
COc1ccc(/C=C/C(=O)C(C(N)=O)=C2SCCS2)cc1,2,0,8,3,31,-3,x
Cc1cc2nnc(SCc3ccc4c(c3)OCO4)n2c2ccccc12,x,x,x,x,x,-23,x
O=C(CSc1nnc(CNC(=O)c2cccs2)o1)Nc1ccccc1C(F)(F)F,-1,-12,11,-7,17,10,x
Cc1ccn2c(=O)nc(SCC(=O)NCCc3ccccc3)nc2c1,-8,-6,2,-5,-6,x,x
Cc1[nH]n(-c2nc(-c3ccccc3)cc(=O)[nH]2)c(=O)c1CCO,-1,6,87*,-1,2,0,12
CCn1c(=N)n(CCOc2ccc(OC)cc2)c2ccccc21,5,4,11,-3,11,1,x
O=c1c(-c2ccccc2)c1-c1ccccc1,14,-14,58*,1,16,x,-11
CCn1cc(S(=O)(=O)N2CCc3ccccc3C2)cn1,4,2,23,1,10,18,x
